Results published in publication PMC5540273 (PLoS ONE, 2017).

Legend:
Conditions in all cases: concentration: 1 μM, replicates: in singlicate; n = 1
PIP5K2C = tested on: T1, PIP5K2C
T1 construct: gene PIP4K2C

PKAC-alpha = tested on: T2, PKAC-alpha
T2 construct: gene PRKACA

PKAC-beta = tested on: T3, PKAC-beta
T3 construct: gene PRKACB

PKMYT1 = tested on: PKMYT1
PKN1 = tested on: PKN1
PKN2 = tested on: PKN2
PLK1 = tested on: PLK1
PLK2 = tested on: PLK2
PLK3 = tested on: PLK3
PLK4 = tested on: PLK4
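Further: KINOMEscan kinase panel screen.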

Row | SMILES | %Inh (PIP5K2C) [%] | %Inh (PKAC-alpha) [%] | %Inh (PKAC-beta) [%] | %Inh (PKMYT1) [%] | %Inh (PKN1) [%] | %Inh (PKN2) [%] | %Inh (PLK1) [%] | %Inh (PLK2) [%] | %Inh (PLK3) [%] | %Inh (PLK4) [%]
1 | CCC(CC)(CC)n1cnc2c(N)ncnc21 [SKF-97620] | 0 | 11 | 14 | 2 | 0 | 0 | 45 | 32 | 21 | 7
2 | OCCOCCn1ccc2ncnc(Nc3ccc(Oc4cccc(Cl)c4)c(Cl)c3)c21 | 30 | 0 | 0 | 0 | 13 | 0 | 0 | 0 | 0 | 0
3 | FC(F)(F)c1cc(Nc2nccc(-c3c(-c4ccc(Cl)cc4)nn4ncccc34)n2)ccc1Cl [GW829351] | 0 | 0 | 0 | 0 | 0 | 0 | 0 | 0 | 3 | 7
4 | CNc1nccc(-c2c(-c3ccc(F)cc3)ncn2C2CCN(C)CC2)n1 [SB-222903] | 90 | 1 | 17 | 0 | 0 | 0 | 0 | 0 | 4 | 0
5 | Oc1ccc2ncnc(Nc3ccc(OCc4ccccc4)cc3)c2c1 [GI262866] | 40 | 0 | 0 | 5 | 1 | 0 | 0 | 0 | 0 | 0
6 | Clc1cc(Nc2ncnc3cc[nH]c23)ccc1OCc1ccccn1 | 8 | 23 | 0 | 0 | 23 | 0 | 2 | 23 | 25 | 34
7 | Cn1ccc2ncnc(Oc3ccc(NC(=O)Nc4cccnc4)c(Cl)c3)c21 | 0 | 7 | 0 | 0 | 0 | 0 | 0 | 5 | 11 | 11
8 | COc1cc2c(Nc3cccc(NC(=O)c4ccccc4)c3)ncnc2cc1OCCCN1CCOCC1 [GSK223810] | 0 | 100 | 0 | 7 | 8 | 0 | 0 | 3 | 0 | 17
9 | Nc1n[nH]c2nnc(-c3ccccc3)cc12 [SB-517389] | 7 | 0 | 0 | 0 | 7 | 0 | 0 | 35 | 33 | 9
10 | N#Cc1ccc(Oc2ccc(Nc3ncnc4cc[nH]c34)cc2Cl)cc1 | 0 | 8 | 0 | 19 | 0 | 0 | 4 | 5 | 11 | 21
11 | O=c1cc(N2CCOCC2)nc2n(Cc3cccc(Cl)c3)ccn12 [GSK2296823] | 0 | 0 | 0 | 11 | 34 | 0 | 5 | 0 | 0 | 0
12 | CCCc1ccc(S(=O)(=O)NC2CCN(c3ccnc(Nc4ccc(OC)cc4)n3)C2)cc1 (stereo not drawn) [GSK1379737] | 66 | 0 | 0 | 0 | 0 | 0 | 1 | 0 | 0 | 0
13 | Cc1ccc(NC(=O)c2cccc(C#N)c2)cc1-c1ccc(C(=O)Nc2ccncc2)cc1 [GSK1398463] | 0 | 0 | 0 | 0 | 28 | 0 | 0 | 0 | 0 | 2
14 | O=C(Nc1n[nH]c2nc(-c3ccco3)c(Br)cc12)c1ccc(CN2CCCC2)cc1.O=C(O)[C@H](O)[C@@H](O)C(=O)O [SB-742352] | 0 | 0 | 0 | 0 | 0 | 21 | 0 | 0 | 0 | 3
15 | FC(F)(F)c1ccc(-c2cc(-c3c[nH]nc3-c3ccccn3)ccn2)cc1 [GW599550] | 59 | 10 | 6 | 0 | 0 | 0 | 0 | 0 | 0 | 10
